Source: ChEMBL document CHEMBL4513216, “Probing the Open Global Health Chemical Diversity Library for Multistage-Active Starting Points for Next-Generation Antimalarials” (ACS Infect Dis, 2020)
Among all 69,000 compounds or so, about 8,600 (12%) showed an effect of 50% or more. This excerpt belongs to a sample that is enriched for strong results.

test system: Plasmodium berghei; test: Screen against P. berghei liver stage (PbLuc), transformed with Luciferase, at 10uM; assay type: functional, HepG2; details: tested at 10 uM

Row | Structure (SMILES) | INHIBITION [%]
1 | CCC(CC#N)n1ccc(C(F)(F)F)n1 (centres undefined) | 21.9
2 | CC(C)(C)n1cc(C2=CCN(CCc3ccccn3)CC2)cn1 | 18.7
3 | CCn1cc(-c2cc(C(F)(F)F)nc(NC3CCCC3)n2)c(C)n1 | 68.7
4 | Cc1c(CN2CCCC(O)C2)[nH]c2ccc(F)cc12 (centres undefined) | 16.5
5 | CC(C)(CNC(=O)CCCOc1cccc(F)c1)C(N)=O | 30.65
6 | Fc1ccc(NCc2ccncc2)c(OC(F)F)c1 | 73.2
7 | CCCn1cc(-c2cc(-c3cnc(OC)nc3)c(C#N)c(N)n2)c(C)n1 | 25.1
8 | O=C(NCc1ccco1)c1cc[n+]([O-])cc1 | -10.0965
9 | COc1ccc(-c2nnc(SCC(=O)NCC(C)C)[nH]2)c(OC)c1 | -30.8
10 | O=S(=O)(c1ccccc1F)N1CCCC(c2nccs2)C1 (centres undefined) | 61.7
11 | CN(c1ccncn1)C1CC2(CCN(C(=O)CCc3cccs3)C2)C1 (centres undefined) | 37.5
12 | Cn1cc(CN2CCCCC2c2ccc(-c3cnn(C)c3)nc2)cn1 (centres undefined) | 25.8
13 | Cn1ccnc1C(O)c1ccccc1N1CCN(CC2CCCC2)CC1 (centres undefined) | 13
14 | CCC(CNC(=O)c1ccccn1)N1CCc2ccccc2C1 (centres undefined) | 40.5
15 | c1cnc(N2C[C@H]3CCC[C@@H](CN4CCCC4)[C@H]3C2)nc1 | 9.97
16 | CCCn1nnc(NCc2cc(Br)cc(Br)c2OC)n1 | -24
17 | O=C(CO)N1CCC(F)(F)C2(CCN(c3ccccc3)C2)C1 (centres undefined) | 31.4
18 | COc1ccc(-c2cc3nc(CCNC(=O)C4CC4)nn3cn2)cc1 | 8.915
19 | CN(CCc1ccccc1)Cc1cc(C(=O)N2CCN(C)C(=O)C2)no1 | -13.2
20 | CCn1cc(N)c(-c2nnc3n2CCCC3)n1 | 21.9
21 | Cc1cnn(CCNCC(=O)NC(c2ccccc2)c2ccccc2)c1 | -18.9
22 | O=C(NCc1cccs1)[C@]12COC[C@H]1CN(c1ncccn1)C2 | 2.41

Row | Structure (SMILES) | INHIBITION [%]
23 | CCOc1ccc(NCC(=O)NCC(=O)N2CCCC2)c(C(F)(F)F)c1 | 16.5
24 | CN(C)S(=O)(=O)c1ccc(CSCC(=O)NC(C)(C)C)o1 | 17.9
25 | CC(=O)NCC1CCN(C(=O)c2ccc(Sc3ccccn3)cc2)CC1 | 14.4
26 | O=C(NC1CC1)c1ccnc(N2CCOC(c3ccc(Cl)c(Cl)c3)C2)c1 (centres undefined) | 86.6
27 | CCCOCCn1ncc(N2CCCC2)cc1=O | -49.2
28 | CCC(=O)N1CCC(c2nc(O)c3c(n2)CN(C2CCCCC2)CC3)C1 (centres undefined) | 38.8
29 | CCCc1nc(C(=O)N2CCCn3nc(CCC(=O)O)cc3C2)cs1 | -9.86
30 | CC(=O)c1cc(CC(=O)NCc2ccc(CN(C)C)cc2)cs1 | 50.1
31 | Cc1cc(C)n(CC2CCCCN2C(=O)c2ccc(C(N)=O)cc2)n1 (centres undefined) | -10.6
32 | O=C(Cn1c(=O)n(Cc2ccco2)c2ncccc21)NC1CCCCC1 | 53.5
33 | CN(C)c1cncc(C2CCCN(c3cnccn3)C2)n1 (centres undefined) | 17.77
34 | O=C(CCOCc1ccccc1)NS(=O)(=O)N1CCOc2ccccc21 | -13.6
35 | CC(=O)c1c(F)cccc1N1CCC(NS(=O)(=O)c2ccccc2)CC1 | 78
36 | COc1cccc(C2CC(=O)Nc3c2cnn3C(C)(C)C)c1 (centres undefined) | -38.6
37 | CCCn1nccc1NC(=O)CN1CCc2cnc(C(C)C)nc2C1 | 55
38 | COc1ccc(CN2CCC(c3nccnc3-n3ccnc3)CC2)cc1 | 35.2
39 | O=C(NC1CC2(CCN(CCO)CC2)Oc2ccccc21)c1csnn1 (centres undefined) | 34.9
40 | CCOCC1c2c(cnn2CC2CC2)CCN1C(=O)c1ccncn1 (centres undefined) | 6.72
41 | O=C(CCc1ccncc1)N1CCCC(N2CCNC2=O)C1 (centres undefined) | 37.9
42 | O=C(NC1CCN(c2ncccn2)CC1)c1cc2c([nH]c1=O)CCC2 | -46.5
43 | CCN1CCCC1CNC(=O)c1cc(COc2ccccc2F)[nH]n1 (centres undefined) | -11.2
44 | Cc1nc(CN2CCCC(N(C)CCc3ccncc3)C2)no1 (centres undefined) | 25.7

Row | Structure (SMILES) | INHIBITION [%]
45 | CCn1nc(C)c2nc(C(C)C)nc(NCCCn3ccnc3)c21 | -13.085
46 | O=C(c1cscn1)N1CCC2(CCCN(CCOc3ccccc3)C2)C1 (centres undefined) | -31.9
47 | Cc1ccsc1CNC(=O)c1ccc(N2CCOC2=O)cc1 | 56.8
48 | CN(C)c1cc(C(=O)NCCc2nnc(-c3ccco3)[nH]2)ccn1 | 17.4
49 | CCc1cc(NCCCC2CCOC2)n2nccc2n1 (centres undefined) | 48.1
50 | CCc1cc(CN(C)C(=O)c2cnon2)on1 | -40.6
51 | COCCN(CCOC)C(=O)Nc1cc(C(F)(F)F)c[nH]c1=O | 12.7
52 | CCN(Cc1cccc(Cl)c1)Cc1ncc(C(C)(C)C)o1 | 49
53 | Cn1nc(C2CCN(C(=O)c3cnccn3)C2)cc1CCO (centres undefined) | 45.2
54 | Cc1cc(CN2CCN(Cc3ccc(C#N)cc3OC(F)F)CC2)no1 | 14.27
55 | COc1ccc(-c2cnc(N)nc2C2CCCNC2)cc1 (centres undefined) | 23.9
56 | Cc1nc(CN2C(=O)COC3(CCN(Cc4nccs4)CC3)C2C)cs1 (centres undefined) | 15.1
57 | CCOc1cc(C)nc(N2CCN(Cc3nccn3CC)CC2)n1 | 50.8
58 | c1ccc(CCN2CCC(OCC3CCCCO3)CC2)nc1 (centres undefined) | 7.24
59 | O=C(CNC1CCc2ncnn2C1)NCCc1cccs1 (centres undefined) | 12.3
60 | c1ccc(CCNc2ncnc3c2CCN(Cc2c[nH]cn2)CC3)cc1 | 37.3
61 | c1cc(C2CN(C3CCCC3)C2)n[nH]1 | 7.4
62 | COc1ncccc1C(=O)N1CC[C@H]2C[C@@H](c3ccncn3)O[C@@H]2C1 | -42.8
63 | c1ccc(NCCn2cc(C3CCCNC3)nn2)cc1 (centres undefined) | 56.6
64 | Cc1n[nH]c(C)c1C1COCCN1C(=O)c1ccc2c(c1)CCO2 (centres undefined) | 32.125
65 | CN1CCN(CCCNC(=O)C2CCCCC2)CC1 | -24
66 | Cc1ccccc1CN1CCC(c2nn(CCN)c3nccnc23)C1 (centres undefined) | 43.6

Row | Structure (SMILES) | INHIBITION [%]
67 | CCN1CC(COc2ccccc2)Oc2ncccc2S1(=O)=O (centres undefined) | 13.9
68 | COCCOc1nc(-c2ccccc2Cl)no1 | 14.9
69 | CCc1nc(CN2CCCN(c3cnc4ccccc4n3)CC2)no1 | 40.5
70 | Cc1nc(C)n(CC2CCCN2c2ncnc3ccsc23)n1 (centres undefined) | 27.8
71 | COc1ccc(CN2C[C@@H]3COC[C@@H](N4CCN(C)CC4)[C@@H]3C2)cc1 | 68.4
72 | O=c1cccnn1CC1CN(Cc2ccsc2)Cc2nccn2C1 (centres undefined) | 40.4
73 | CC(C)n1cnnc1SCCN(C)c1ccccc1 | -34.8
74 | Cc1cnn(CCNCC(=O)NCCOc2ccc(F)cc2)c1 | 45.7
75 | COc1ccc2c(C(=O)N(C)C)cc(-c3cnc(N)nc3)nc2c1 | 15.7
76 | Cc1ncsc1C(=O)NC1CCN(CCC(=O)Nc2ccccc2)CC1 | -5.07
77 | O=C(NCC1CC1)Nc1ccc(OCC(F)(F)F)nc1 | 23.73
78 | COC(=O)c1ccc(C(=O)N2CCc3c(ncn3C3CC3)C2)cc1 | -36.95
79 | CC(C)COCCC(=O)Nc1cccnc1-n1cncn1 | 14.4
80 | CN(C)CCOCC1CN(Cc2ccsc2)Cc2nnn(C)c21 (centres undefined) | 38.2
81 | Cc1nc2c(C#N)cnn2c(C)c1CCC(=O)N(C)C1CC1 | 28.5
82 | Cc1cc(C(F)(F)F)nn1CCNC(=O)C(C)n1ccnc1C(C)C (centres undefined) | 85.5
83 | Cn1cc(C(=O)N2CCCC2c2noc(C3CC3)n2)c2ccccc21 (centres undefined) | 19.2
84 | c1cnc(NCc2nnn3c2CN(CC2CC2)CCC3)nc1 | 10.6
85 | Oc1cc(C2CCCCN2C2CCCC2)nc(-c2cccnc2)n1 (centres undefined) | 15.5
86 | COCCN(CCN(C)C)C(=O)NC1CC1 | 7.25
87 | O=C(NC1CC1)c1cc(C2CC2)nc2onc(C3CCNCC3)c12 | 24.2
88 | Cc1ccc(CN2CC[C@H]3CO[C@H](CN4CCCC4)[C@H]3C2)o1 | 7.7

Row | Structure (SMILES) | INHIBITION [%]
89 | CCCN1CCC(NC(=O)c2csc(C)c2C)CC1 | 64.4
90 | CCN1CC2(CC1=O)CN(Cc1ccco1)CCN(C(=O)C(C)C)C2 (centres undefined) | 57.4
91 | Cc1ccc(-c2cn[nH]c2C2CCCN(c3ncccn3)C2)cc1 (centres undefined) | 27.6
92 | Cc1ccc(-c2cn(C3CCN(C(=O)[C@H]4CCCO4)CC3)nn2)cc1 | 23.3
93 | Cc1nn(C)c(N2CCOCC2)c1CNCc1ccnc(N(C)C)c1 | 38.7
94 | Cc1cccn2c(=O)cc(OC(=O)c3ccccc3)nc12 | -19.7
95 | CC(=O)N1CCCC1c1ccc(-c2c(C)noc2C)cn1 (centres undefined) | 25.6
96 | COc1ccc(CC(=O)N2C[C@H]3CN(Cc4ccccn4)C[C@H]3C2)cc1 | 18.6
97 | Cn1ccnc1CN1CCC2(CC1)COC2 | 61.3
98 | CN(CC1CCCCO1)c1nc(-c2cccnc2)nc2c1CCNC2 (centres undefined) | 72.3
99 | Cn1nccc1C(=O)N1CCOC(Cc2ccc(Cl)cc2)C1 (centres undefined) | 0.301
100 | COc1c(CNC2CCOc3c(Cl)cccc32)c(C)nn1C (centres undefined) | 77.8
101 | CCOC(C)c1noc(CN2CCN(Cc3cccnc3)CC2)n1 (centres undefined) | 34.4
102 | CCN(CC)c1nc2ccsc2c(=O)n1CCC(=O)NCc1ccco1 | 55.7
103 | Cc1ccc(CNC(=O)NCc2cccnc2N(C)C)s1 | 15.5
104 | c1csc(-c2noc(C3CCCNC3)n2)c1 (centres undefined) | 41.5
105 | CCOC1COC2(CCN(Cc3cccc(F)c3)CC2)C1 (centres undefined) | 31.6
106 | O=C1CC(NCc2cnc(-c3cccs3)nc2)CN1c1ccccc1 (centres undefined) | 8.92
107 | CN(CCS(=O)(=O)c1cc(Cl)ccc1Cl)CC(N)=O | 10.6
108 | O=C1CCCN1Cc1nnc2n1CCCN(C(=O)c1ccc[nH]1)C2 | 53
109 | c1cc(CO[C@@H]2CC[C@H]3[C@H]2OCCN3Cc2ccoc2)ccn1 | 55.7
